# Results filed as inconclusive are left out. A call without a number means that no potency is given here. Active and inactive are the calls of the source. Calls follow the shape of the dose curve; as a rule, active = well fitted curve in the direction sought with a large enough effect; inconclusive = small, poorly fitted or top-dose-only effect, or another doubt; inactive = no such curve, though single readings can be large; an effect the other way counts as inactive or inconclusive.
# Assays:
# [1] = qHTS to identify inhibitors of the type 1 interferon - major histocompatibility complex class I in skeletal muscle: primary screen against the NCATS Mechanism Interrogation Plate v5.0 (MIPE) Libary (AID 1347411); details: iHSKM cells + IFN-b, HiBiT-tagged MHC-I luminescence, 24 h; series mostly up to 45.8 µM; also: nearly all actives have a fitted effect of over 65% in size
# Method in brief: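 Immortalized human myoblasts (C25cl48) with HiBit knocked into endogenous HLA-B*08:01 were stimulated with 4 ng/ml IFN-beta and given compounds in 11-point 1:3 titration from 46 uM. After 24 h at 37 C, lytic HiBiT luminescence was read.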
# [2] = qHTS assay for small molecule disruptors of mitochondrial membrane potential screened against the NCATS CANVASS Library (AID 1347389); details: HepG2 mitochondrial membrane potential, m-MPI red/green ratio, 1.5 h; series mostly up to 46.1 µM; also: nearly all actives have a fitted effect of over 60% in size
# Description: (§1) Natural products and their derivatives continue to be wellsprings of nascent therapeutic potential. However, many laboratories have limited resources for biological evaluation, leaving their previously isolated or synthesized compounds largely or completely untested. To address this issue, the Canvass library of natural products was assembled (https://tripod.nih.gov/canvass), in collaboration with academic and industry researchers, for quantitative high-throughput screening (qHTS) across a diverse set of cell-based and biochemical assays. The pure (>85% purity by liquid chromatography/mass spectrometry [LC/MS]) Canvass library of 346 natural products were submitted by 45 academic laboratories and companies around the world. We collected pure natural products to circumvent deconvolution and structure elucidation due to time and resource limitations. The library was formatted into 1536-well plates and evaluated in 50 qHTS (in an 11-pnt concentration series) bioassays with broad scope of disease-relevant mechanisms. The resulting data set from 50 different assays was then systematically analyzed to identify overall trends and specific natural products with interesting biological activities. Reported herein are the results of each individual qHTS and their corresponding assay protocol. In healthy cells, the mitochondria are polarized and mitochondrial-membrane potential indicator (m-MPI) accumulates in the mitochondria as red fluorescent aggregates (emission at 590 nm). As the mitochondrial membrane depolarizes, m-MPI red-colored J-aggregates are converted to green fluorescent monomers (emission at 535 nm) and released from mitochondria into the cytosol. In response to mitochondrial depolarization, the red-to-green fluorescence ratio decreases. National Center for Advancing Translational Sciences (NCATS), Rockville, MD National Institute of Health (NIH), Bethesda, Maryland
# Mitochondrial membrane potential protocol: 2,000 HepG2 cells in 5 uL/well were dispensed into black, clear-bottom 1536-well plates using a Multidrop Combi (Thermo Scientific) dispenser. The assay plates were incubated overnight at 37C to allow cells to attach to the wells, followed by the transfer of 23 nL compound or DMSO vehicle by a pin tool (Kalypsys). The plates were incubated for 1 hr at 37C and 5% CO2, followed by the addition of 5 uL of 2X Mito-MPS dye (BD Biosciences) into each well using Flying Reagent Dispenser (Aurora Discovery) and then following 30 min incubation at 37C. Fluorescence intensity (490nm excitation and 535nm emission for monomers; and 540nm excitation and 590nm emissions for aggregates) was measured using an Envision plate reader.
# [3] = Secretion counterscreen for inhibitors of the SERCaMP assay screened against the NCATS CANVASS Library (AID 1347390); details: SH-SY5Y constitutive GLuc secretion, luminescence, 20 h; series mostly up to 76.6 µM;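 also: light from luciferase secreted into medium read as a measure of general secretion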
# Description: as §1, with “Compounds that interfere with” for “In healthy cells,”, “secretory pathway can show activity” for “mitochondria are polarized and mitochondrial-membrane potential indicator (m-MPI) accumulates”, “SERCaMP assay. This type of false positive is identified using a constitutively secreted GLuc reporter.” for “mitochondria as red fluorescent aggregates (emission at 590 nm). As the mitochondrial membrane depolarizes, m-MPI red-colored J-aggregates are converted to green fluorescent monomers (emission at 535 nm) and released from mitochondria into the cytosol. In response to mitochondrial depolarization, the red-to-green fluorescence ratio decreases.”, “(NCAwsTS),” for “(NCATS),”
# SERCaMP secretion assay protocol: 1. In a white-solid bottom 1536-well tissue culture plate (Corning 7494), 5 uL of SH-SY5Y-GLuc STOP cells were dispensed using a Multidrop Combi (Thermo Fisher Scientific) at a final concentration of 1000 cells / well. 2. […] Luminescence signal was obtained via the ViewLux plate reader (Perkin Elmer) using the clear emission filter and 1x binning, 5 seconds exposure settings.
# [4] = qHTS for activators of Nrf2/ARE signaling pathway screened against the NCATS CANVASS Library (AID 1347391); details: ARE-bla HepG2, beta-lactamase reporter, 16 h; series mostly up to 91.4 µM; also: nearly all actives have a fitted effect of over 60% in size
# Description: as §1, with “This assay measures” for “In healthy cells,”, “activation of the Nrf2/ARE signaling pathway in cells using a beta-lactamase reporter gene. The ARE-bla HepG2 assay (Invitrogen) can detect the up-regulation of the antioxidant response element (ARE) signaling pathway” for “mitochondria are polarized”, “may be useful for” for “mitochondrial-membrane potential indicator (m-MPI) accumulates in”, “identification of chemicals that induce oxidative stress.” for “mitochondria as red fluorescent aggregates (emission at 590 nm). As the mitochondrial membrane depolarizes, m-MPI red-colored J-aggregates are converted to green fluorescent monomers (emission at 535 nm) and released from mitochondria into the cytosol. In response to mitochondrial depolarization, the red-to-green fluorescence ratio decreases.”
# Nrf2/ARE-screen assay protocol: 1. […] Fluorescence readout was obtained using the Envision plate reader (PerkinElmer) using a 405 nm excitation and 460 nm and 530 nm emission filters. […] Luminescence was measured using the ViewLux plate reader with clear emission filter and 2x binning, 1 sec exposure settings.
# [5] = qHTS for activators of dead-cell proteases activity screened against the NCATS CANVASS Library (AID 1347392); details: HepG2 cytotoxicity, dead-cell protease luminescence, 5 h; series mostly up to 46.1 µM;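 also: luminescence from protease leaking out of membrane-damaged cells cleaving impermeant substrate; rising signal means more cytotoxicity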
# Method in brief: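 Compounds are pin-transferred onto attached HepG2 cells, giving 11 final concentrations. After 5 h at 37C, AAF-aminoluciferin reagent is added and luminescence is recorded at room temperature.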
# [6] = qHTS for inhibitors of ER calcium dysfunction: SERCaMP assay screened against the NCATS CANVASS Library (AID 1347393); details: SH-SY5Y GLuc-SERCaMP (Gaussia luciferase released on ER calcium loss) secretion, thapsigargin, luminescence; series mostly up to 76.6 µM;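 also: lower secreted reporter signal means inhibitor of ER calcium depletion; nearly all actives have a fitted effect of over 40% in size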
# Description: as §1, with “The SERCaMP assay detects ER calcium dysfunction. A Gaussia luciferase-based reporter protein (GLuc-SERCaMP) is expressed in SH-SY5Y cells” for “In healthy cells, the mitochondria are polarized”, “secreted” for “mitochondrial-membrane potential indicator (m-MPI) accumulates”, “in” for “in the mitochondria as red fluorescent aggregates (emission at 590 nm). As the mitochondrial membrane depolarizes, m-MPI red-colored J-aggregates are converted to green fluorescent monomers (emission at 535 nm) and released from mitochondria into the cytosol. In”, “ER calcium depletion. Small molecules that stabilize ER calcium inhibit GLuc-SERCaMP release.” for “mitochondrial depolarization, the red-to-green fluorescence ratio decreases.”, “(NCAwsTS),” for “(NCATS),”
# SERCaMP assay protocol: 1. In a white-solid bottom 1536-well tissue culture plate (Corning 7494), 5 uL of SH-SY5Y-GLuc SERCaMP MJH297 derived (MP_G) cells were dispensed using a Multidrop Combi (Thermo Fisher Scientific) at a final concentration of 1000 cells / well. 2. The assay plates were incubated for 4 hours at 37C, 5% CO2, 95% humidity to acclimate and attach. 3. […] of compounds (in DMSO; columns 5-48), and positive control Bromocriptine (10 mM; 1:2 dilution; 16-points; n = 2; column 2, rows 1-32) were pin transferred into the assay plates using the Kalypsis pin tool (Wako USA) equipped with a 1536-well pin heads. This yields a final CANVASS compound concentration of 0.001 - 38.2 uM. 4. The assay plates were incubated for 16 hours at 37C, 5% CO2, 95% humidity. 5. After compound treatment, 1 uL per well of (6x) 600 nM Thapsigargin into column 1, rows 17 - 32; column 2, rows 1 - 32; columns 4 - 48, rows 1 - 32 using the BioRAPTR liquid dispenser. […] Luminescence signal was obtained via the ViewLux plate reader (Perkin Elmer) using the clear emission filter and 1x binning, 5 seconds exposure settings.
# [7] = Viability qHTS for inhibitors of the SERCaMP assay screened against the NCATS CANVASS Library (AID 1347400); details: SH-SY5Y SERCaMP cells viability, CellTiter-Glo, 48 h; series mostly up to 92.2 µM; also: nearly all actives have a fitted effect of over 70% in size
# Method in brief: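 SH-SY5Y-GLuc SERCaMP MJH297-derived cells, 1000/well, plated 4 h, then exposed to compounds in an 11-point qHTS series for 48 h at 37C. Viability read as CellTiter-Glo luminescence.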
# [8] = Redox Reaction Profiling qHTS: Assay Interference Panel against the NCATS CANVASS Library (AID 1347401); details: resazurin-DTT redox cycling, fluorescence, 15 min; series mostly up to 57.1 µM
# Method in brief: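 Cell-free redox surrogate: 5 uM resazurin + 200 uM DTT, 50 mM HEPES pH 7.3/50 mM NaCl; cpds pinned, 11-pt qHTS; Ex525/Em598 read t0 and t=15 min, dark.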
compound,measurement,setting,value
Cc1cccc(-c2nn3c(c2-c2ccnc4ccc(C(N)=O)cc24)CCC3)n1,outcome,[1],inactive
CC(C)[C@](O)(c1ccc2cc(OC(F)F)c(OC(F)F)cc2c1)c1cn[nH]n1,outcome,[1],inactive
COc1ccc2[nH]c(S(=O)Cc3ncc(C)c(OC)c3C)nc2c1 (stereo not given),outcome,[1],inactive
COc1cccc2c1c(O)c(C(=O)N(C)c1ccc(C(F)(F)F)cc1)c(=O)n2C,outcome,[1],inactive
C/C(=C\CC/C(C)=C/CC[C@]1(C)CCc2cc(O)cc(C)c2O1)CC/C=C(\C)C(=O)O,outcome,[2],inactive
same,outcome,[3],inactive
same,Potency,[4],inactive
same,outcome,[5],inactive
same,Potency,[6],inactive
same,outcome,[7],inactive
same,outcome,[8],inactive
Cc1nc(-c2cccnc2)sc1C(=O)Nc1ccccc1-c1cn2c(CN3CCOCC3)csc2n1,outcome,[1],inactive
C=C1C[C@@]2(O)O[C@@]3(C[C@H]2C(C)C)[C@@H](C)CC[C@@H]13,outcome,[1],inactive
CCCCOc1nc(N)c2c(n1)N(Cc1cccc(CN3CCCC3)c1)CC(=O)N2,outcome,[1],inactive
Cn1cc(-c2c[nH]c3ncnc(N4CCOCC4)c23)cn1,outcome,[1],inactive
O=C(COCC(=O)N1CCN(C(c2ccccc2)c2ccccc2)CC1)Nc1ccc(Cl)cc1C(=O)O,outcome,[1],inactive
N#Cc1cccc(-c2c[nH]c3ncnc(N4CCOCC4)c23)c1,outcome,[1],inactive
CCC(CC)CC1(C(=O)Nc2ccccc2SC(=O)C(C)C)CCCCC1,outcome,[1],inactive
Nc1ncnc2c1C(=O)N(c1ccc(C3CCC(CC(=O)O)CC3)cc1)CCO2 (stereo not given),outcome,[1],inactive
C[C@@H]1O[C@@H](O[C@@H]2\C=C/C=C\C=C/C=C\C[C@H](C)OC(=O)/C=C\[C@H]3O[C@@H]3C[C@H](O)C[C@]3(O)C[C@@H](O)[C@@H](C(=O)O)[C@H](C2)O3)[C@H](O)[C@H](N)[C@@H]1O,outcome,[1],inactive

# From PubChem BioAssay (NCATS)
